Holding throughout (experiment): DAPPL (digital affinity profiling via proximity ligation, sequencing); 10 mM Tris-HCl pH 7.5, 50 mM NaCl, 1 mM DTT, 4% glycerol, room temperature, 30 min; GST-TFs on glutathione beads, 16-mer random dsDNA library, 0.1% formaldehyde crosslink after washing; high values mean tight binding
Common to all, as to conditions: protein: recombinant; tags: N-terminal GST; dsDNA, one strand shown

One assay concerns the target T1, ERG (Homo sapiens, UniProt P11308 1-479).
T1 sequence: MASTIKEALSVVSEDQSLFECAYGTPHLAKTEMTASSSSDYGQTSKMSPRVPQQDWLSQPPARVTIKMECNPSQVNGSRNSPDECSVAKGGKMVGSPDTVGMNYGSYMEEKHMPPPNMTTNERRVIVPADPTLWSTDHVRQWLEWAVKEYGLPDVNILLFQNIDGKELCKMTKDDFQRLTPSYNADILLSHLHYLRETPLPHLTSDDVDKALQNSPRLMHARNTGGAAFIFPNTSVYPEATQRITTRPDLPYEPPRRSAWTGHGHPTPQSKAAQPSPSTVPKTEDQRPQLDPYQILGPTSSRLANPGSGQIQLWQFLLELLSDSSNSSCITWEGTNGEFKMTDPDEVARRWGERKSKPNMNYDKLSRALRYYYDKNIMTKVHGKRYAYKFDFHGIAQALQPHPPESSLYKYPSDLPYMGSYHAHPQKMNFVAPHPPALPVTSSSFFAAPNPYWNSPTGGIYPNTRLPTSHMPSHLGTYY
An outline of the steps: (§1)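 Binding signal is given per hexamer as its read frequency for a factor divided by its frequency in the tag-only sample. GST-fused human transcription factors were expressed in yeast, captured on glutathione beads, barcoded with DNA and pooled with that sample, then incubated with 200 nmole of a 16-mer random double-stranded DNA library in Tris/NaCl/DTT/glycerol buffer for 30 min at room temperature. The pools were then washed, crosslinked, proximity-ligated, amplified by PCR and sequenced on an Illumina NextSeq500.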

Another assay has as its target ELF1 (Homo sapiens, UniProt P32519 1-619). An outline of the steps: as §1
The next assay concerns the target T2, EHF (Homo sapiens, UniProt Q9NZC4 1-300).
T2 sequence: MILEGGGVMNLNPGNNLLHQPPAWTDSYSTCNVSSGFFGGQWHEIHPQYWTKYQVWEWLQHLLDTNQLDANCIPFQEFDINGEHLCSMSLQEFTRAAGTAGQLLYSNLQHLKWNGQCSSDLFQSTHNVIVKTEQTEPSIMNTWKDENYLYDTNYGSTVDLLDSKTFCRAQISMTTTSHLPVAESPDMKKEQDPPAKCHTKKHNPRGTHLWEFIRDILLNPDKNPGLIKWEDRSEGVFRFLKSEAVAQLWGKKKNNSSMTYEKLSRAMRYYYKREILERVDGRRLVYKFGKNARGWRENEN
In a few lines:
as §1

Another assay has as its target SPIB (Homo sapiens, UniProt Q01892 1-262). In a few lines:
as §1

The target of the next assay is T3, SPIC (Homo sapiens, UniProt Q8N5J4 1-248).
T3 sequence: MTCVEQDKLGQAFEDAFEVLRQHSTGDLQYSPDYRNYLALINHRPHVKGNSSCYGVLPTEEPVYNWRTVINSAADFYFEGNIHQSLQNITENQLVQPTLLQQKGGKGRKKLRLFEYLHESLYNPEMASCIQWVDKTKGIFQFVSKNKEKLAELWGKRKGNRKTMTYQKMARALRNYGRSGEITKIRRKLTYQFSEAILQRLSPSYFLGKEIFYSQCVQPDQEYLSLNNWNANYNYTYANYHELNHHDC
An outline of the steps: as §1

The next assay deals with ELF4 (Homo sapiens, UniProt Q99607 1-663). An outline of the steps:
as §1

The next assay has as its target T4, ETV2 (Homo sapiens, UniProt O00321 1-342).
T4 sequence: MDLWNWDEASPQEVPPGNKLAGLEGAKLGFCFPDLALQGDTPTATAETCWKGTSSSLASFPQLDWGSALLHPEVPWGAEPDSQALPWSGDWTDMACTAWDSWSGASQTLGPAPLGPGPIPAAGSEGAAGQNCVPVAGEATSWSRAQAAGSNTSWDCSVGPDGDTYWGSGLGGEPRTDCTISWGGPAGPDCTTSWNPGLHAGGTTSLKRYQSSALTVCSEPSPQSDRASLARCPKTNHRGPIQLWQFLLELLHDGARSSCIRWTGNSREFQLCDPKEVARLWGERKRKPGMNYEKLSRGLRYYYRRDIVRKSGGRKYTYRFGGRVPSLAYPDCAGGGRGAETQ
In a few lines:
as §1

In a further assay the target is T5, ELF3 (Homo sapiens, UniProt P78545 1-371).
T5 sequence: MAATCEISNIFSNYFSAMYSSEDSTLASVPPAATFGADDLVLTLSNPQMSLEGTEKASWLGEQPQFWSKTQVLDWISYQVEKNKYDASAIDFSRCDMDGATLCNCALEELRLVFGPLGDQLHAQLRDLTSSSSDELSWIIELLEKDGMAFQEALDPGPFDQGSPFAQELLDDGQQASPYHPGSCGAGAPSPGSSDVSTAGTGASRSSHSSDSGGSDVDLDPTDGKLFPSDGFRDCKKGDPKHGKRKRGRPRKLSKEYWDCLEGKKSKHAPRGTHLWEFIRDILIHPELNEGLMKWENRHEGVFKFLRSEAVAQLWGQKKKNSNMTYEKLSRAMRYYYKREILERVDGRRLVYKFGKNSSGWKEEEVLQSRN
An outline of the steps: as §1

The target of another assay is ETV1 (Homo sapiens, UniProt P50549 1-477). In a few lines: as §1
In another assay the target is T6, ERF (Homo sapiens, UniProt P50548 1-548).
T6 sequence: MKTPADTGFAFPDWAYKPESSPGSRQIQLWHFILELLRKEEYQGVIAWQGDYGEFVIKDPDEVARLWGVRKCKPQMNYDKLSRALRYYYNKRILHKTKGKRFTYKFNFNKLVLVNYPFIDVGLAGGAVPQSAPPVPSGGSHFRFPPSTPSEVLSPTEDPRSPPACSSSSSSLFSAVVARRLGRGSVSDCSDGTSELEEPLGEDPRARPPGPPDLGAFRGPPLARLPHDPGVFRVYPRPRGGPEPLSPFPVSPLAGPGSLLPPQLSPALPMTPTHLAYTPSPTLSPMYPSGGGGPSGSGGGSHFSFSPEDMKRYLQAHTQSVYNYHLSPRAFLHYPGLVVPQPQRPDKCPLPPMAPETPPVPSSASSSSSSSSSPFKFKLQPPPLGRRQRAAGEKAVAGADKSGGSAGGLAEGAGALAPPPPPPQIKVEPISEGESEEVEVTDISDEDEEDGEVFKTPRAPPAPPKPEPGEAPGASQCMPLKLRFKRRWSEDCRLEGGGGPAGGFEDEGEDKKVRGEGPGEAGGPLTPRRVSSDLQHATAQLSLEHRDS
In a few lines: as §1

The target in a further assay is T7, ETV3L (Homo sapiens, UniProt Q6ZN32 1-361).
T7 sequence: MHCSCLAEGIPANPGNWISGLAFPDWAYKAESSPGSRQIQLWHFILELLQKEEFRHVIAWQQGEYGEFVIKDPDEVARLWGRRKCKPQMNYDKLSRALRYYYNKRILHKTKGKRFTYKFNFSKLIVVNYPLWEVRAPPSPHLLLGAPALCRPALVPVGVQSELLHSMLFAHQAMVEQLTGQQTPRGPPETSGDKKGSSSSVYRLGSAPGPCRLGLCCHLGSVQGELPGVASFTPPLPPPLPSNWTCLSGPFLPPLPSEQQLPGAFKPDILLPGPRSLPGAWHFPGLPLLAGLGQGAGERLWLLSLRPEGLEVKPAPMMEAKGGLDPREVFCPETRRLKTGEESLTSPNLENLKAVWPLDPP
In a few lines: as §1

The target in the next assay is T8, ETS2 (Homo sapiens, UniProt P15036 1-469).
T8 sequence: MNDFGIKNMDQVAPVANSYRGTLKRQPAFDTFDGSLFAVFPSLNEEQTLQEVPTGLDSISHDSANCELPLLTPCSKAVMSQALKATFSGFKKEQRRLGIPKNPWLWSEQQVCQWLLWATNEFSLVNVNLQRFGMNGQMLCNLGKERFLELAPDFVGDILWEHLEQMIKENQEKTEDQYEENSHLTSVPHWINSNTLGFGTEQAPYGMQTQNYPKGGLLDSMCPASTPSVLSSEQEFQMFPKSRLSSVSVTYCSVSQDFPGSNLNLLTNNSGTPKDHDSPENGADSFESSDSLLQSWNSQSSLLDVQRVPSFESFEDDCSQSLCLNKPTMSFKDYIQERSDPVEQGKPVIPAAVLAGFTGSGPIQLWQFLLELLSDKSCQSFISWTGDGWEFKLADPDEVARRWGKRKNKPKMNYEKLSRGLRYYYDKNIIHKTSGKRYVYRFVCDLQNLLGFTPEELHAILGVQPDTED
In a few lines:
as §1

For another assay, the target named is T9, SPDEF (Homo sapiens, UniProt O95238 1-335).
T9 sequence: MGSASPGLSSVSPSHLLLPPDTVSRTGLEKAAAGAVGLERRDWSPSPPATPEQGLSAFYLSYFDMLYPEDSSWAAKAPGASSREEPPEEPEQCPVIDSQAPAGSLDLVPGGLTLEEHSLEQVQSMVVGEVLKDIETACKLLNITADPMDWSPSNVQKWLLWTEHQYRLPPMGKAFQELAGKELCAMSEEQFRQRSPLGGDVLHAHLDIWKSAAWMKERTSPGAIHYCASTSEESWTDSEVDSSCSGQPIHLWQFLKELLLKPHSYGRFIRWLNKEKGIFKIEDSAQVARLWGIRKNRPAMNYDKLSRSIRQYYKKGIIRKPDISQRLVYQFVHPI
An outline of the steps:
as §1

A further assay has as its target T10, ELF5 (Homo sapiens, UniProt Q9UKW6-2 1-255).
T10 sequence: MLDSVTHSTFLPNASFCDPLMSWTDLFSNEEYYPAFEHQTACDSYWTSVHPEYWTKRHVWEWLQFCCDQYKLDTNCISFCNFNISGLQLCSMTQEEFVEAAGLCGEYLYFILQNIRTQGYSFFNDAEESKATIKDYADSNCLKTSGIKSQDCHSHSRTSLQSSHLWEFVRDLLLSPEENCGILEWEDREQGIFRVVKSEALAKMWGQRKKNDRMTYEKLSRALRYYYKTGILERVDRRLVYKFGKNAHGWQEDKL
In a few lines: as §1

In another assay the target is T11, ETV3 (Homo sapiens, UniProt P41162-2 1-143).
T11 sequence: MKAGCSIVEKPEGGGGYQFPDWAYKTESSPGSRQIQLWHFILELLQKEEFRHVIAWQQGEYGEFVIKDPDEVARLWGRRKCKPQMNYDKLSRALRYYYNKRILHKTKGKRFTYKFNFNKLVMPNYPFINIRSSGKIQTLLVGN
An outline of the steps:
as §1

Chain of ELF1 (P32519 whole entry): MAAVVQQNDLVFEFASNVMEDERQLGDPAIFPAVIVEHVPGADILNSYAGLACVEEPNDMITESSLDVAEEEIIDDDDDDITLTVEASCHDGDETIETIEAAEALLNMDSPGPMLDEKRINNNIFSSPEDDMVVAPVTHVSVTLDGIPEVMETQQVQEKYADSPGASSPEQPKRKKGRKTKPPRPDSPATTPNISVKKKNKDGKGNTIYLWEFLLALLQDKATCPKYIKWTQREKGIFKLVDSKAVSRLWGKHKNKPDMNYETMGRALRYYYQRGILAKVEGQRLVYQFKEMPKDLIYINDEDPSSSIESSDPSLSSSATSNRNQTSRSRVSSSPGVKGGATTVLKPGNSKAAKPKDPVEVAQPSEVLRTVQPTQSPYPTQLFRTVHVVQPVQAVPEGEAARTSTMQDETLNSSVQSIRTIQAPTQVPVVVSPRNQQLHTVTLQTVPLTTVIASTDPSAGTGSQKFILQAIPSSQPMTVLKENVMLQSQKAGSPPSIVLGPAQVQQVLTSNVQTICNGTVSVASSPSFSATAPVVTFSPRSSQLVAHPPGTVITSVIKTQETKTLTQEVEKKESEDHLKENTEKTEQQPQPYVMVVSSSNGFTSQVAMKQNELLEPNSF
Chain of ELF4 (Q99607 whole entry): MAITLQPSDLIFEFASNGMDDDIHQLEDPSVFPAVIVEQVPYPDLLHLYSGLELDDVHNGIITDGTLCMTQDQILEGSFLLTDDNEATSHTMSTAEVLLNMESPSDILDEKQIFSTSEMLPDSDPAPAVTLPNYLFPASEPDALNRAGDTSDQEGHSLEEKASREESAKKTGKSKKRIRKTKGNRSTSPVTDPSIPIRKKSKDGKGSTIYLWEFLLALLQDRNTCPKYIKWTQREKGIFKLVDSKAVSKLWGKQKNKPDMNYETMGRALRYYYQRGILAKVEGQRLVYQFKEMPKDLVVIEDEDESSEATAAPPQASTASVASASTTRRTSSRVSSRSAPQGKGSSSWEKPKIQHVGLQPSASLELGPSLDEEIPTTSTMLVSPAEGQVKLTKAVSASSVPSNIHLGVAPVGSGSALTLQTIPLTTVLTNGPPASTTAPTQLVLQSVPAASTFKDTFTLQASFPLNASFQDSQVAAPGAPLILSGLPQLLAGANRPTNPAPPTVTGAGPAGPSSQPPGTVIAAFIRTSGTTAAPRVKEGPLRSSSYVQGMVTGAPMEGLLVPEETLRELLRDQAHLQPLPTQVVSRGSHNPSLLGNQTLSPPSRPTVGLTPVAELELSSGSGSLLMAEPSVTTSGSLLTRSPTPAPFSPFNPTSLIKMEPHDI
Chain of ETV1 (P50549 whole entry): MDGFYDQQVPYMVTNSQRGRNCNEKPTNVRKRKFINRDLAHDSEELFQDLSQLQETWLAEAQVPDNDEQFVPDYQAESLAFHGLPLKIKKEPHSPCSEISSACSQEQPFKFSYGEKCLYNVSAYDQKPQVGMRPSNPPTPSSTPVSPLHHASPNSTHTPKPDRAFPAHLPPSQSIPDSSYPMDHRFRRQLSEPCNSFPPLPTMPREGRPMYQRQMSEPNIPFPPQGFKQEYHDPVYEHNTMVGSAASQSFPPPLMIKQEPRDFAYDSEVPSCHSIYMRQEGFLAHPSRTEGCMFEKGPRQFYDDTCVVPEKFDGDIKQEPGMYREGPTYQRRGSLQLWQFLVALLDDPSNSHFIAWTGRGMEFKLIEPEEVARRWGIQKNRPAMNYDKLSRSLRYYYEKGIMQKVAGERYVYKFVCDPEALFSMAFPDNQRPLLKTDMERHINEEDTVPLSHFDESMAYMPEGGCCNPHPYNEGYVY
Chain of SPIB (Q01892 whole entry): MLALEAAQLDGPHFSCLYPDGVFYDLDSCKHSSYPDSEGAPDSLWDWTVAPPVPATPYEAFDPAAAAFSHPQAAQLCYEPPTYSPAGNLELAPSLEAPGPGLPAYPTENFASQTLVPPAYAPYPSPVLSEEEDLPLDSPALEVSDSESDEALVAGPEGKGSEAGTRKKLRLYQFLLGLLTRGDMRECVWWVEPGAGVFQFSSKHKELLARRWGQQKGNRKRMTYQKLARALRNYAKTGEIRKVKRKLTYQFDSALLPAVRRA

Take GTGTCT: the binding signal with ERG was 1.1 fold enrichment (6-mer frequency, TF over GST control); with ELF1, 1.06 fold enrichment (6-mer frequency, TF over GST control); with EHF, 1.06 fold enrichment (6-mer frequency, TF over GST control); with SPIB, 1.03 fold enrichment (6-mer frequency, TF over GST control); with SPIC, 1.16 fold enrichment (6-mer frequency, TF over GST control); with ELF4, 1.02 fold enrichment (6-mer frequency, TF over GST control). Also, the binding signal is 1.15 fold enrichment (6-mer frequency, TF over GST control) with ETV2; 1 fold enrichment (6-mer frequency, TF over GST control) with ELF3; 1.09 fold enrichment (6-mer frequency, TF over GST control) in the assay with ETV1; 1.06 fold enrichment (6-mer frequency, TF over GST control) with ERF; 1.09 fold enrichment (6-mer frequency, TF over GST control) with ETV3L; 1.03 fold enrichment (6-mer frequency, TF over GST control) in the assay with ETS2. Moreover, the binding signal is 1.09 fold enrichment (6-mer frequency, TF over GST control) with SPDEF; 1.13 fold enrichment (6-mer frequency, TF over GST control) in the assay with ELF5; 1.02 fold enrichment (6-mer frequency, TF over GST control) in the assay with ETV3.

Values taken from article PMC7862700, “An all-to-all approach to the identification of sequence-specific readers for epigenetic DNA modifications on cytosine”.
